# Where “and” joins values, the source holds several entries; their conditions need not be identical. Equal values may be shown once. Inconclusive results are not listed. A call without a number means that no potency is given here. A structure can be active in one record and inactive in another. Calls of active or inactive are those of the source. Unless noted, calls come from the whole dose curve; as a rule, active = well fitted curve in the direction sought with a large enough effect; inconclusive = small, poorly fitted or top-dose-only effect, or another doubt; inactive = no such curve, though single readings can be large; an effect the other way counts as inactive or inconclusive.
# Assays:
# [1] = target: Catechol O-methyltransferase (Homo sapiens) (UniProt P21964); experiment: Confirmatory Screen for Target Class Profiling of Small Molecule Inhibitors of Methyltransferases (AID 1745852; calls by dose curve; note: potency is the fitted concentration of half-maximal effect); conditions: MTase-Glo luminescence, SAH detection, recombinant enzyme; measured here: COMT max response; stronger effect = lower value
# Sequence of Catechol O-methyltransferase (Homo sapiens) (P21964 whole entry, looked up): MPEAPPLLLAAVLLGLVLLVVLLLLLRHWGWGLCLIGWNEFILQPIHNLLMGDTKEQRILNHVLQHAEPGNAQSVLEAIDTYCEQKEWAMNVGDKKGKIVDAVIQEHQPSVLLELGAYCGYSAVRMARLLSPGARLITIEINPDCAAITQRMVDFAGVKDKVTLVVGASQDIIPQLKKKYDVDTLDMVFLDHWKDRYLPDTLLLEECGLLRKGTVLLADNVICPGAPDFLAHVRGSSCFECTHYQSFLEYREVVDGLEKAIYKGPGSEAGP
# [2] = target: Guanidinoacetate N-methyltransferase (Homo sapiens) (UniProt Q14353); experiment: as above; conditions: MTase-Glo luminescence, SAH detection, recombinant enzyme; activity change, negative = inhibition: at 57.3 µM (top of the series) unless noted; series mostly up to 57.3 µM
# [3] = target: Nicotinamide N-methyltransferase (Homo sapiens) (UniProt P40261); experiment: as above; conditions: MTase-Glo luminescence, SAH detection, recombinant enzyme; measured here: NNMT max response; stronger effect = lower value
# Sequence of Nicotinamide N-methyltransferase (Homo sapiens) (P40261 whole entry, looked up): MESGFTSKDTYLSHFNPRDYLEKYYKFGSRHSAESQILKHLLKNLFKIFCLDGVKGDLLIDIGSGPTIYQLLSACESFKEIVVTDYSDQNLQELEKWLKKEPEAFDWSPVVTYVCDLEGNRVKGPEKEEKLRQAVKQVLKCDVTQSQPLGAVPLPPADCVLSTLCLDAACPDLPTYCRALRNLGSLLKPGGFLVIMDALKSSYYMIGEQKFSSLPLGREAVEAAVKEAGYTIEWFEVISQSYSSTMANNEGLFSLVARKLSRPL
# [4] = target: Phenylethanolamine N-methyltransferase (Homo sapiens) (UniProt P11086); experiment: as above; conditions: MTase-Glo luminescence, SAH detection, recombinant enzyme; measured here: PNMT max response; stronger effect = lower value
# Sequence of Phenylethanolamine N-methyltransferase (Homo sapiens) (P11086 whole entry, looked up): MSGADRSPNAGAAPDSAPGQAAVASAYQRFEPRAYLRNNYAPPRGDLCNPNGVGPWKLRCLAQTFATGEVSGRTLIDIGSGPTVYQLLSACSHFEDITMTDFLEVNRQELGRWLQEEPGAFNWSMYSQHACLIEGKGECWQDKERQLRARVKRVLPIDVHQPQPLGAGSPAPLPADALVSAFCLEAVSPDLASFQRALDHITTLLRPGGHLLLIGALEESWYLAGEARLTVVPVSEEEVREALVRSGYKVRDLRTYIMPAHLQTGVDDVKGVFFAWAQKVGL
# [5] = target: Glutathione peroxidase 1 (Homo sapiens) (UniProt P07203); experiment: Primary qHTS Assay for Inhibitors of Recombinant Selenoprotein Glutathione Peroxidase 1 (GPX1) (AID 1845191); conditions: recombinant GPX1, GR-coupled NADPH fluorescence, 15 min; series mostly up to 48.8 µM; note: nearly all actives have a fitted effect of over 65% in size
# Sequence of Glutathione peroxidase 1 (Homo sapiens) (P07203 whole entry, looked up): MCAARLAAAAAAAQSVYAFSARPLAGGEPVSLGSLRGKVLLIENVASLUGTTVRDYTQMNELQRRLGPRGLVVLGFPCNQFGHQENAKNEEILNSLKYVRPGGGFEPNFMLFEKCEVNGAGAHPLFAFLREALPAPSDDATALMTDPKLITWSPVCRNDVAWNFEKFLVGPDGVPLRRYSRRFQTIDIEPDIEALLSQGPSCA
# Method in brief: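 NADPH consumption tracked by fluorescence at 340/450 nm between t=0 and t=15 min, room temperature. Final mix: 10 nM GPX1, 100 nM glutathione reductase, 1 mM GSH, 0.5 mM NADPH, 0.5 mM cumene hydroperoxide, 0.01% BSA; 30 min compound–enzyme preincubation.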
# [6] = target: Phospholipid hydroperoxide glutathione peroxidase GPX4 (Homo sapiens) (UniProt P36969); experiment: Primary qHTS Assay for Inhibitors of Recombinant Selenoprotein Glutathione Peroxidase 4 (GPX4) (AID 1845192); conditions: recombinant GPX4, GR-coupled NADPH fluorescence, 15 min; series mostly up to 50 µM; note: nearly all actives have a fitted effect of over 65% in size; note: potency is the fitted concentration of half-maximal effect
# Sequence of Phospholipid hydroperoxide glutathione peroxidase GPX4 (Homo sapiens) (P36969 whole entry, looked up): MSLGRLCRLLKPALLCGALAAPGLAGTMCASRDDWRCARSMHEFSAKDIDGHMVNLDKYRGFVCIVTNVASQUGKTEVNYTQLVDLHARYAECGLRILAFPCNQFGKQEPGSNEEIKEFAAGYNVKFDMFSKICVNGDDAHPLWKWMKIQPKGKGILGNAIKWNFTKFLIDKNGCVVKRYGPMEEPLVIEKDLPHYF
# Method in brief: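 NADPH consumption followed by fluorescence at 340/450 nm, t=0 and after 15 min at room temperature. Reaction started with cumene hydroperoxide (0.5 mM final) after 30 min compound–GPX4 preincubation; final 200 nM GPX4, 100 nM GR, 1 mM GSH, 0.5 mM NADPH.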
# [7] = target: Luciferin 4-monooxygenase (Photinus pyralis) (UniProt P08659); experiment: Primary firefly luciferase (FLuc) qHTS assay for identification of artifact compounds. (AID 1845220); conditions: purified firefly luciferase, luminescence, 5 min; series mostly up to 54.1 µM; note: nearly all actives have a fitted effect of over 60% in size
# Method in brief: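 FLuc 10 nM; luciferin 10 uM; ATP 10 uM; Tris-acetate pH 7.6, Mg-acetate 10 mM; 15 min RT preincubation; 5 min reaction; luminescence.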
# [8] = tested on: Nanoluciferase (engineered Oplophorus gracilirostris luciferase); experiment: Primary Nanoluciferase (NLuc) qHTS assay for identification of artifact compounds. (AID 1845222); conditions: NLuc-conditioned medium, Nano-Glo luminescence, 5 min; series mostly up to 54.1 µM;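 note: NLuc secreted into diluted conditioned medium of S16 cells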
# Method in brief: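 NLuc from S16 cell medium (1:55) plus test compounds, 15 min, room temperature. Luminescence after Nano-Glo (1:100) addition, 5 min.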
# [9] = Primary redox qHTS assay for identification of artifact compounds. (AID 1845223); conditions: Amplex Red/HRP redox cycling with DTT, fluorescence; series mostly up to 53.8 µM; note: potency is the fitted concentration of half-maximal effect
# Method in brief: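 Redox-cycling detection via DTT (250 uM final) oxidation coupled to Amplex Red (25 uM)/HRP (250 mU/mL) in HBSS. 15 min preincubation plus 30 min after DTT, room temperature. Ex/Em 525/598 nm; 4-parameter Hill fit against DMSO and 10 uM DA3003.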
# [10] = Primary fluorescence-based thiol-reactive (MSTI) qHTS assay for identification of artifact compounds. (AID 1845221); conditions: MSTI thiol-reactivity probe, 1 h; series mostly up to 53.8 µM; note: nearly all actives have a fitted effect of over 65% in size; note: potency is the fitted concentration of half-maximal effect
# Method in brief: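 Curve-fitted percent inhibition (4-parameter Hill) derived from fluorescence, Ex 525/Em 598 nm, scaled with Acetyl-MSTI and MSTI; 1 h incubation at room temperature.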
Structure (SMILES),activity [1] [%],Potency [2],activity [3] [%],activity [4] [%],Potency [5],Potency [6],Potency [7],Potency [8],Potency [9],"activity change, negative = inhibition [2]",Potency [10],outcome [7],"activity, negative = inhibition [8]"
Cc1cc2c(N3CCCC3)nc(N3CCCC3)nc2n1C,-23.9,24.1 µM (active),-27.1,-17.6,inactive,inactive,inactive,inactive,0.844 µM (active),–,–,–,–
COC(C)(C)CCn1nc(Nc2c(C)cccc2C)c2cnc(Nc3ccc(OCCN4CCCC4)c(F)c3)nc21,-6.73,–,-23.2,-4.06,inactive,inactive,inactive,inactive,inactive,0%,–,–,–
C=C1C(=O)O[C@@H]2C3=C(C)CCC[C@]3(C)CC[C@@]12O,-87.7,–,-7.46,-3.37,inactive,inactive,inactive,inactive,inactive,-4.1%,–,–,–
C[C@H](Nc1cc2c(-c3ccc4c(c3)OCO4)noc2cn1)c1ccccc1,-8.55,–,-7.23,-13.9,inactive,inactive,inactive,–,inactive,-10.4%,inactive,–,–
CCN(CC)CCCCCCNc1cc(OC)cc2c(C)ccnc12,-3.27,–,0.614,2.1,inactive,inactive,inactive,inactive,–,-0.864%,–,–,–
O=C1NC(=O)C(c2cnc3ccccn23)=C1c1cn2c3c(cc(F)cc13)CN(C(=O)N1CCCCC1)CC2,-28.3,–,-51.2,-20.8,inactive,inactive,inactive,inactive,inactive,-13.3%,–,–,–
CC1=C(C(=O)OC2CCCCC2)C(c2ccc([N+](=O)[O-])cc2)C2=C(CC(C)(C)CC2=O)N1 (stereo unspecified),-30.3,19.2 µM (active),-8.48,-64.1,inactive,inactive,–,–,2.12 µM (active),–,inactive,–,–
CC1(C)CCC(C)(C)c2cc(C#Cc3ccc(C(=O)O)cc3)ccc21,-0.825,–,-63,-5.22,inactive,inactive,–,inactive,inactive,0%,inactive,–,–
C=C1C(=O)O[C@H]2CC(=C)[C@H]3CC[C@@](C)(O)[C@@H]3CC12 (stereo partly specified),-86,–,0,3.31,inactive,inactive,–,inactive,inactive,1.75%,5.32 µM (active),–,–
C/C(=N\N=C(N)N)c1cc(NC(=O)CCCCCCCCC(=O)Nc2cc(/C(C)=N/N=C(N)N)cc(/C(C)=N/N=C(N)N)c2)cc(/C(C)=N/N=C(N)N)c1,-85.9,27.1 µM (active),-74.6,-75.4,inactive,inactive,–,inactive,–,–,inactive,–,–
O=C1Cc2c([nH]c3ccc(Br)cc23)-c2ncccc2N1,-8.4,–,-15.4,-7.69,inactive,inactive,inactive,–,inactive,-5.35%,–,–,–
N#CSc1cc(SC#N)c(N)nc1N,-83.2,4.08 µM (active),-72,-48.1,inactive,inactive,–,–,5.05 µM (active),–,–,inactive [at 11.6 µM],-17.4% [at 11.6 µM] (inactive)
CC#C[C@@H](CC(=O)O)c1ccc(OCc2cccc(-c3ccc(C(F)(F)F)cc3)c2)cc1,-11.2,inactive,-23.8,3.83,inactive,5.7 µM (active),–,inactive,inactive,–,inactive,–,–
CC1(CO)CC(O)[C@]2(C(=O)O)CCC34CC3(C=CC3[C@]5(C)C(CC[C@]34C)C(C)(CO)[C@@H](O)[C@H](O)[C@@H]5O)C2C1 (stereo partly specified),-56.5,–,-2.18,-2.96,inactive,inactive,inactive,inactive,inactive,-5.29% [at 29.8 µM],–,–,–
CN(C)[C@@H]1CCc2[nH]c3ccc(NC(=O)c4ccc(F)cc4)cc3c2C1,0.841,–,0.33,-1.89,inactive,inactive,inactive,inactive,inactive,0%,–,–,–
CCc1c(Cl)c(O)c(Cl)c(O)c1C(=O)O[C@H]1[C@H](O)[C@H](OC)[C@H](OC/C2=C\C=C\C[C@H](O)/C(C)=C\[C@H](CC)[C@@H](O[C@@H]3OC(C)(C)[C@@H](OC(=O)C(C)C)[C@H](O)[C@@H]3O)/C(C)=C/C(C)=C/C[C@@H]([C@@H](C)O)OC2=O)O[C@@H]1C,-16.7,–,-8.66,-8.05,inactive,inactive and 5.01 µM (active),inactive,inactive,–,-5.75% [at 29.8 µM],–,–,–
CC(C)(O)C(=O)N1CCN(c2ccc(C(F)(F)F)c(C3=C(c4c[nH]c5ccccc45)C(=O)NC3=O)c2)CC1,-37.9,30.4 µM (active),-37,-34.7,inactive,inactive,inactive,inactive,inactive,–,3.36 µM (active),–,–
C=C1C(=O)OC2/C=C(\C)CC/C=C(\C=O)C(OC)C(OC(=O)C(C)CC)C12 (stereo unspecified),-70.5,–,-2.69,-0.332,inactive,inactive,inactive,inactive,inactive,-5.12%,–,–,–
Fc1ccc2c(CCNCc3cccc(OCC(F)(F)C(F)F)c3)c[nH]c2c1,-0.052,–,-8.62,-13.2,inactive,inactive,–,inactive,inactive,0.441%,inactive,–,–
O=S(=O)(Nc1cc(Cl)c(Oc2cnc3ccccc3c2)c(Cl)c1)c1ccc(Cl)cc1Cl,-8.48,34.1 µM (active),-47.5,-24,inactive,inactive,inactive,–,inactive,–,inactive,–,–

# From PubChem BioAssay (NCATS)
